Tb PGK inh: T. brucei PGK inhibition; Potency, µM (doses to about 57.5 µM), actives largely listed as inhibitors; 380,000 tested, 0.043% active; P07378; PGK/GAPDH coupled, Kinase-Glo luminescence, 60 min; note: nearly all actives have a fitted effect of over 60% in size
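Recombinant glycosomal PGK reaction used 1,3-bisphosphoglycerate generated in-well by GAPDH (100nM final) in 100mM TEA pH 7.6, 5mM MgCl2, 0.01% Tween-20. After 60 minutes at room temperature, ATP was read by Kinase-Glo Plus luminescence end-point.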
PKM2 activator: increases activity of human pyruvate kinase M2 | purified PKM2, Kinase-Glo ATP luminescence, activation; response scale: 0% is enzyme alone, no compound | Potency, µM (highest dose often 57.5 µM), most hits filed as activators | 260,000 tested, 0.34% active; note: nearly all actives have a fitted effect of over 55% in size
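Kinase-Glo luminescence reports ATP generated from ADP (0.1 mM) and PEP (0.5 mM) by purified hPK-M2 after 1 h at room temperature, pH 7.2 imidazole buffer; intermediate enzyme activity allows detecting inhibitors and activators.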
ELG1 DNA repair: blocks ELG1-dependent DNA repair in HEK293T cells; HEK293T ELG1-luciferase reporter, luminescence, 16 h; DNA damage induced by 5-fluorouridine; Potency, µM (top dose mostly 46.1 µM), actives largely listed as inhibitors; 330,000 tested, 2.3% active; note: nearly all actives have a fitted effect of over 55% in size
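Overnight (16 hr) co-exposure of 2,000 cells/well to 5-fluorouridine and compound at 37 °C preceded detection. Luciferase was quantified via ONE-Glo luminescence; loss of signal denotes inhibition.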
Tb PFK inh: T. brucei PFK enzyme inhibition; T. brucei PFK, ADP-Glo luminescence; Potency, µM (titrated, usually from 57.5 µM), usual class: inhibitors; 330,000 tested, 0.17% active; note: nearly all actives have a fitted effect of over 60% in size
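PFK 1.25 nM, F6P 0.5 mM, ATP 0.1 mM, 0.1 M TEA pH 8.0, 5 mM MgCl2, 0.01% Tween20, 0.1% BSA; 45 min RT. ADP-Glo readout. qHTS titration up to 57 uM; curves fitted, compounds curve-classed.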
Rango release inh: inhibitors of RanGTP-induced Rango-importin beta complex dissociation. Biochemical FRET Rango-importin beta, RanGTP-induced dissociation. Potency, µM (top dose mostly 46.1 µM). 340,000 tested, 0.071% active; calls by dose curve; note: nearly all actives have a fitted effect of over 45% in size
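FRET read at 45 min, room temperature: inhibitors block the CFP/YFP signal rise when RanGTP (0.6 uM Ran, 2 mM GTP, 0.2 uM RCC1) frees Rango (0.1 uM) from importin beta (0.25 uM). Pre-read after 5 min compound exposure flags interference.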
Rango complex inh: prevents formation of the Rango-importin beta complex; Q14974; Rango CFP/YFP FRET sensor + importin beta, 45 min; Potency, µM (highest dose often 92.2 µM); AID 540263; 340,000 tested, 0.031% active; calls by dose curve; note: nearly all actives have a fitted effect of over 15% in size
Target sequence (Q14974 whole entry, looked up): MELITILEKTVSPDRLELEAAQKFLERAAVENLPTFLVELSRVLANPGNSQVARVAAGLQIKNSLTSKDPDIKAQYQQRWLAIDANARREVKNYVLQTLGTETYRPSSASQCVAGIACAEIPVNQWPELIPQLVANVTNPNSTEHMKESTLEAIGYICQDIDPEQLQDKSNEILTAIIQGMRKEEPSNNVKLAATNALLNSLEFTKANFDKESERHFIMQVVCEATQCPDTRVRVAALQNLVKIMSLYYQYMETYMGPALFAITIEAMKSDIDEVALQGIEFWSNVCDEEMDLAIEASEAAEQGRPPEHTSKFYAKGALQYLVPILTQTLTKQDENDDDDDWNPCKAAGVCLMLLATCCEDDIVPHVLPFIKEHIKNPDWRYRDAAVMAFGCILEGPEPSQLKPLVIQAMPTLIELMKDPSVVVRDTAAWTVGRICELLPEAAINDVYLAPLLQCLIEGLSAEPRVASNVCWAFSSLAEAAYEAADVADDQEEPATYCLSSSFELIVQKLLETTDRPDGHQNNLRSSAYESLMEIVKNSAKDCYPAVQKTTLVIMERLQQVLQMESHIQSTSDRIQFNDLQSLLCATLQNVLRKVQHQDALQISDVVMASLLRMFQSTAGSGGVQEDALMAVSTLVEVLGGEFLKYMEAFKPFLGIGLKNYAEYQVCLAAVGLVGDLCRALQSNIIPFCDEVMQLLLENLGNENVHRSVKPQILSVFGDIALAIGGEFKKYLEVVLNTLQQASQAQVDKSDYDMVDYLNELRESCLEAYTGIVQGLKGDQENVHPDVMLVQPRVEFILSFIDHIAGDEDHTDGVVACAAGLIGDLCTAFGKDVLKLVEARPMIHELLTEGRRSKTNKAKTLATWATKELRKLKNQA
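FRET biosensor Rango (snurportin 1 IBB between N-terminal EYFP and C-terminal Cerulean), 50 nM in PBS/1 mM DTT/0.02% Tween-20/0.1% BSA, preincubated 5 min RT with compound; 0.125 microM importin beta added, 45 min RT, CFP/YFP FRET ratio read.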
A number is an active result; n = inactive; u = inconclusive; x = no result shown; [ ] = another dose, or the depositor's remark. Shown are actives, neighbours in structure and some others; about 2.4% of the full set was active somewhere. Unless noted, calls come from the whole dose curve; as a rule, active = well fitted curve in the direction sought with a large enough effect; inconclusive = small, poorly fitted or top-dose-only effect, or another doubt; inactive = no such curve, though single readings can be large; an effect the other way counts as inactive or inconclusive.

SMILES	Tb PGK inh	PKM2 activator	ELG1 DNA repair	Tb PFK inh	Rango release inh	Rango complex inh
Cc1c(CC(=O)N2CCN(C(=O)C3COc4ccccc4O3)CC2)c(=O)oc2cc(O)cc(O)c12 (stereo not drawn)	n	x	u	n	u	u
COCCNC(=O)C1CCCN(S(=O)(=O)c2ccc3c(ccn3C)c2)C1 (stereo not drawn)	n	x	x	x	x	x
COc1ccc(/C=C/C(=O)Nc2ccc(S(=O)(=O)N3CCOCC3)cc2)c(OC)c1	n	x	23µM	n	n	n
CCOC(=O)c1ccccc1NC(=O)Cn1ncc2c1-c1ccccc1OC2	n	x	x	x	x	x
CCn1cc(C(=O)NCc2ccc3c(c2)OCO3)c(=O)c2cc(F)c(N3CCN(C(=O)c4ccco4)CC3)cc21	n	n	9.2µM	n	n	n
OCCCNc1cc(-c2ccnc(Nc3cccc(Cl)c3)n2)ccn1	n	n	0.58µM	n	n	u
O=C(O)CSc1cc(NS(=O)(=O)c2cccc([N+](=O)[O-])c2)c2ccccc2c1O	n	n	23µM	n	n	n
O=C(Nc1ccccc1Cl)C1CCN(Cc2cnn(-c3ccccc3)c2-n2cccc2)CC1	n	n	u	n	n	n
COc1cc(OC)cc(-c2c(C#Cc3ccsc3)c3cc(Br)ccc3n2C)c1	n	x	n	n	n	n
COc1ccc(CCNC(=O)c2ccc3c(c2)N(Cc2ccc(F)cc2)CCS3)cc1OC	n	n	26µM	n	n	n
Cc1cc(C(=O)CSc2nc3ccc(Cl)cc3[nH]2)c(C)n1CC1CCCO1 (stereo not drawn)	n	n	23.1µM	n	n	n
COc1cc2[nH]c(=O)n(CCC(=O)N3CCN(c4cc(Cl)ccc4C)CC3)c(=O)c2cc1OC	n	n	8.2µM	n	n	n
O=C(CSc1nnc(Cc2ccccc2)o1)Nc1ccccc1	n	u	n	n	n	n
Cc1cc(C)c(C#N)c(SCCS(=O)(=O)c2ccc(C(C)(C)C)cc2)n1	n	n	n	n	n	n
Cc1c(/C=N/NC(=O)c2ccc(O)cc2)c2ccccn2c1C(=O)c1ccc(F)cc1	n	n	u	n	u	u
Cc1c(N=Cc2c(O)n(Cc3ccco3)c(=O)c3ccccc23)c(=O)n(-c2ccccc2)n1C	n	n	23µM	n	u	u
Cc1ccc(NS(=O)(=O)c2cc3[nH]c(=O)c(=O)[nH]c3cc2C)cc1Cl	n	x	x	x	x	x
O=C(Nc1ccccc1OC(F)F)c1ccc(S(=O)(=O)N2CCCC2)cc1	n	x	n	n	n	n
O=c1[nH][nH]c(=O)c2c(NS(=O)(=O)c3ccccc3)cccc12	n	11µM	u	n	n	n
CCCc1nc2sc3ccccc3c(=O)c2c(=O)n1Cc1ccco1	n	14µM	n	n	n	n
Cc1sc2nc(CN(C(=O)NC3CCCCC3)C3CCCC3)[nH]c(=O)c2c1C	n	n	20.6µM	n	n	n
Cc1nc2ccccc2c(=O)n1Cc1ccco1	n	n	n	n	n	n
Cc1ccc(CS(=O)(=O)c2ccc(C(=O)N3CCCCC3)cc2[N+](=O)[O-])cc1	n	n	n	n	n	n
Cc1ccc(SCC(=O)N/N=C/c2ccco2)cc1	n	n[11.5 µM]	n	n	n	n
CN(C)CCNS(=O)(=O)c1ccc2c3c(cccc13)C(=O)N2	n	n	n	n	u	u
COc1ccccc1-c1ccc(/C=C2/C=C(C)OC2=O)o1	n	13µM	n	n	u	u
CCN(CC)S(=O)(=O)c1ccc(N2CCOCC2)c(NC(=O)c2cc3ccccc3oc2=O)c1	n	n	5.2µM	n	n	n
Nc1c(C(=O)NCCc2ccccc2)sc2nc(N3CCOCC3)c3c(c12)CCCC3	n	n	n	n	n	n
Cc1ccc(C(=O)N/N=C/c2cn(Cc3ccccc3)c3ccccc23)cn1	n	n	6.5µM	n	n	n
COc1cc(OC)cc(C(=O)Nc2cccc(C(C)=O)c2)c1	n	n	n	n	n	n
